Bioassay records: PubChem BioAssay, several laboratories
CRFR2-BP antag: blocks CRF-induced signaling of the CRF-BP/CRF-R2 complex. HEK293 CRF-R2/CRF-BP, CRF-induced calcium fluorescence. inhibition, % at 11.8 µM. 0.59% of 350,000 active. AID 588475;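 active means inhibition of the ligand-induced calcium signal above about 50% at the single tested concentration, limit read from the data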
V-ATPase pHluor: alters yeast V-ATPase proton transport | response, % at 10 µM | 0.37% of 350,000 active | S. cerevisiae, pHLuorin cytosolic pH fluorescence; in the data active means response mostly above about 7.3%, no sharp cut-off; inactive means mostly below about 5.4%; further: actives read high
CRFBP-R2 agonist: agonists of human CRF-binding protein/CRF-R2 receptor complex | HEK293 CRF-R2/CRF-BP, calcium dye fluorescence (FLIPR); percent of saturating CRF peptide response | activation, % at 13.2 µM | 0.46% of 350,000 active;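 active means activation of at least 50%, plus an integration ratio under a set limit after plate pattern correction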
NTR1 ag: activates human neurotensin receptor 1 | P30989 | NTR1-U2OS beta-arrestin-GFP spot imaging, agonist mode | activation, % at 20 µM | 0.17% of 330,000 active | AID 493036;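 active means activation at or above 40% of the spot to cytoplasm intensity ratio, with at least 20 cells analyzed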
Target sequence (P30989 whole entry, looked up): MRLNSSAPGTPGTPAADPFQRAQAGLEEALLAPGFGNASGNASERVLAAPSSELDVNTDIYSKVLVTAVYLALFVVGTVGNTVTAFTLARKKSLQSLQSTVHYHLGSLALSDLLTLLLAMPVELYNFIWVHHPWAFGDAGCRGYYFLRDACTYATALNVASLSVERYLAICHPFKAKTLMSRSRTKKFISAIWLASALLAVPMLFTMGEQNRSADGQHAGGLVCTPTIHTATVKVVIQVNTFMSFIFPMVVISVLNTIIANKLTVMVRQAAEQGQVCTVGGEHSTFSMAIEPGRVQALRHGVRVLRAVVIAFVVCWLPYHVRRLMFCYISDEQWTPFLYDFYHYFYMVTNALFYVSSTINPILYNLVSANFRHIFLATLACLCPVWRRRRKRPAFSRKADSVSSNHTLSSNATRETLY
Each line names hits and unclear results; the compound was inactive in the other large screens. Compounds with a hit are over-represented: about 1.5% of the library has one in this group of screens.

CCc1ccc(C2=CC(c3cc(Br)ccc3F)n3ncnc3N2)cc1 (stereo unspecified)	CRFBP-R2 agonist 53.6
COc1ccc(C(=O)NNC(=O)COC(=O)c2sccc2C)cc1	none
COc1ccccc1CN1CCCC(C(=O)N(C)Cc2ccccc2)C1 (stereo unspecified)	CRFR2-BP antag 55 (no result: NTR1 ag)
CCN1CCN(c2ccc(S(=O)(=O)N3CCCCC3)cc2NC(=O)/C=C/c2ccc(F)cc2)CC1	none
O=C(O)c1cc(-c2ccccc2)nc(-c2ccccc2)c1	CRFR2-BP antag 54.2
COc1cc(/C=C2\SC(=Nc3ccc(Cl)c(C(=O)O)c3)NC2=O)c(Br)c(Br)c1O	CRFBP-R2 agonist 201
COC(=O)Cn1c(C)nc2ccccc21	none
CCCCCCCCNS(=O)(=O)CCNCc1ccc(OC)cc1	CRFR2-BP antag 115 (no result: NTR1 ag)
O=C(Nc1ccc(N2CCN(Cc3ccccc3F)CC2)cc1)c1ccc([N+](=O)[O-])o1	NTR1 ag 42
COc1ccc(NC(=O)CN(C)C(=O)CNC(=O)c2ccc3c(c2)OCO3)cc1	none
Cc1ccc2nc(NCCC(=O)O)nc(-c3ccccc3)c2c1	CRFBP-R2 agonist 146
COCCN(C(=S)Nc1ccc(C)cc1)C(C)c1cccnc1 (stereo unspecified)	none
CC(=O)Nc1nc2n(n1)C(c1ccccc1)C=C(c1ccccc1)N2 (stereo unspecified)	none
COC(=O)C1=NN(c2ccc(C)cc2)C2(S1)SC(C(C)=O)=C(C)N2c1ccccc1 (stereo unspecified)	none
C/C(=N\NC(=O)c1ccc(-c2ccccc2)cc1)C1C(=O)c2ccccc2C1=O	none
COc1cc(C2C=C(c3cccs3)Nc3ncnn32)cc(OC)c1OC (stereo unspecified)	CRFBP-R2 agonist 220.8 (no result: NTR1 ag)
O=S(=O)(Nc1ccccc1)N1CCCCC1	none (no result: NTR1 ag)
O=C(Nc1nnc(-c2ccccc2)o1)c1ccc(Cl)cc1	CRFR2-BP antag 73, CRFBP-R2 agonist 54
COCCCNC(=O)Cn1c(=O)oc2cc(S(=O)(=O)N3CC(C)CC(C)C3)ccc21 (stereo unspecified)	V-ATPase pHluor 20
CC(C)C[C@@H](CO)NS(=O)(=O)c1c(F)cccc1F	none (no result: NTR1 ag)
COCC1CCN(Cc2c(C(=O)N3CCc4ccccc4C3)nc3ccc(Cl)cn23)C1 (stereo unspecified)	none
CN(CC(=O)Nc1cccc(C(F)(F)F)c1)C1=NS(=O)(=O)c2ccccc21	V-ATPase pHluor 13.2
O=C(CSc1ccccc1)Nc1nc2ccccc2[nH]1	V-ATPase pHluor 32
O=c1c(O)c(-c2cccs2)oc2ccccc12	CRFBP-R2 agonist 108
COc1ccc(NC(=O)CN(C)C(=O)C2=COCCO2)cc1	CRFR2-BP antag 106.9
COc1ccccc1CNC(=O)c1oc2ccc(S(=O)(=O)N3CCOCC3)cc2c1C	none
O=c1ccnc(SCCc2ccc([N+](=O)[O-])cc2)[nH]1	none
CCn1c(=O)c(C(=O)CN(C)CC(=O)Nc2cccc(F)c2)c(N)n(Cc2ccccc2)c1=O	none
CC1CCCN(S(=O)(=O)c2ccc3oc(=O)ccc3c2)C1 (stereo unspecified)	none
O=[N+]([O-])c1cc(Cl)cc(/C=N/Nc2nc3ccccc3s2)c1O	CRFR2-BP antag 82
COc1ccc(CCC(=O)NNC(=O)Cn2nc(C)cc2C)cc1	none
Cc1cccc(NC(=S)NC(=O)CCc2ccccc2)c1C	none
O=C(NC(=S)NCC1CCCO1)C(c1ccccc1)c1ccccc1 (stereo unspecified)	CRFR2-BP antag 55
O=C(CCc1nnc2ccc(NCc3ccco3)nn12)N1CCCCC1	none
COc1ccc(NC(=O)CCN2CCCCCC2)cc1	CRFR2-BP antag 80
COc1cc(OC)cc(C(=O)N/N=C/c2ccc(OC)c(COc3ccc(F)cc3)c2)c1	CRFBP-R2 agonist 62.1
CCOc1ccc(C2CC(c3ccc(OC)c(OC)c3)n3nc(N)nc3N2)cc1 (stereo unspecified)	none
CCCCNC(=O)c1ccc(NC(C)=O)c(Cl)c1	none
CC(C)C1Cc2c(sc3ncnc(NN)c23)CO1 (stereo unspecified)	none
CS(=O)(=O)Nc1nc2n(n1)C(c1ccccc1)C=C(c1ccc(Br)cc1)N2 (stereo unspecified)	CRFBP-R2 agonist 139
CN(C)Cc1ccccc1Sc1ccc2c(c1)CCCC2	none
O=C(N/N=C/c1c(O)n(Cc2ccccc2)c(=O)c2ccccc12)c1cccnc1	CRFBP-R2 agonist 64.4
CNc1nc(-c2ccc3c(c2)CCN3C(=O)CC(C)(C)C)c(C)s1	none
O=C(c1ccco1)N1CCN(Cc2nnnn2C2CCCCC2)CC1	none
O=C(O)c1ccc2c(=O)n(-c3ccccc3)c(=S)[nH]c2c1	none
COc1ccc(NC(=O)CSc2nnc(N)s2)c([N+](=O)[O-])c1	CRFR2-BP antag 65.0
C=CCNC(=O)CSc1nnc(-c2ccccc2Cl)n1-c1c(C)n(C)n(-c2ccccc2)c1=O	none
CCCCCCCCSc1nnc2[nH]c(=O)cc(N)n12	none
CCN(CC)c1c([N+](=O)[O-])c(=O)n(C)c2ccccc12	none
Cc1cc(-c2ccc(S(=O)(=O)N(C)Cc3ccccc3)cc2)on1	none
CCOC(=O)C1=NN(C(=O)c2ccccc2)C(O)(c2ccc(C)cc2)C1 (stereo unspecified)	CRFBP-R2 agonist 105
CC(CNC(=O)c1cccs1)c1ccc([N+](=O)[O-])cc1 (stereo unspecified)	none
O=C(CNC(=O)c1sc2ccccc2c1Cl)NCc1ccc(F)cc1	V-ATPase pHluor 17.9
COc1c(-c2ccc([N+](=O)[O-])cc2[N+](=O)[O-])c(=O)n(C)c(=O)n1C	none
O=C1C(Cl)=C(NCCc2ccccc2)C(=O)c2ccccc21	V-ATPase pHluor 12 (no result: NTR1 ag)
O=C1CSC(c2nn(-c3ccccc3)cc2-c2cc3ccccc3oc2=O)N1Cc1ccco1 (stereo unspecified)	CRFR2-BP antag 84
Cc1ccccc1Cn1cccc1/C=C1/C(=N)N2C=CSC2=NC1=O	CRFR2-BP antag 55
CCOc1cc2[nH]c(=O)n(Cc3ccccc3)c(=O)c2cc1OCC	CRFR2-BP antag 71
Cn1c(=O)c(Nc2ccc(Cl)cc2)c2c3c(cccc31)C(=O)c1ccccc1-2	CRFBP-R2 agonist 111.0 (no result: V-ATPase pHluor)
COc1cc(/C=N/N=C2/NC(=O)C(Cc3ccccc3)S2)ccc1O (stereo unspecified)	none
Cc1ccccc1-c1n[nH]c(=S)n1/N=C/c1c(C)nn(-c2ccccc2)c1C	CRFR2-BP antag 71
COc1cc(NC(=O)CSc2nc3c(C)ccc(C)c3cc2C)c(C(=O)O)cc1OC	CRFR2-BP antag 98.7
O=C(OCc1nnc(-c2ccc(Cl)cc2)o1)c1ccc(O)cc1	none
C=CCN1C(c2cccc(C(F)(F)F)c2)=CS/C1=C(/C#N)c1nnc(N2CCOCC2)n1-c1ccccc1	CRFBP-R2 agonist 108.0
CC1(C)C2CCC1(C)C(OCCNCCOC(=O)Nc1ccccc1)C2 (stereo unspecified)	V-ATPase pHluor 14
